Assay results from PubChem BioAssay (NCI).
This is part of a sample that, as a whole, favours compounds with a hit. Of some 83,000 tested, about 20% had one in any assay.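 Values shown are percent growth following 48 h exposure of cells in 96-well plates to a single concentration of compound; below 10 was considered active.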 The source made the active and inactive calls.

Experiments:
Assay in all cases: NCI-60 one-dose screen, 48 h (100 = growth as untreated, 0 = no growth, -100 = all killed)
Details in all cases: 10 µM
[1] = test system: DU-145 prostate
[2] = test system: K-562 leukemia
[3] = test system: MALME-3M melanoma
[4] = test system: MDA-MB-231 breast
[5] = test system: SF-268 CNS
[6] = test system: SF-295 CNS
[7] = test system: SF-539 CNS
[8] = test system: UACC-257 melanoma
[9] = test system: M14 melanoma
[10] = test system: HCT-15 colon
[11] = test system: HT29 colon
[12] = test system: SNB-75 CNS
[13] = test system: SNB-19 CNS
[14] = test system: PC-3 prostate
[15] = test system: SK-MEL-5 melanoma
[16] = test system: UACC-62 melanoma
[17] = test system: LOX IMVI melanoma
[18] = test system: SK-MEL-28 melanoma
[19] = test system: U251 CNS

Measured: growth

Cc1ccc(-c2nc(Nc3ccccc3C(=O)O)c3ccccc3n2)cc1
inactive: [1] 19.4% | [2] 17.6% | [3] 19.6% | [4] 35.4% | [5] 11.2% | [7] 21.3% | [8] 28.6% | [9] 12.6% | [11] 17.8% | [12] 15.7% | [14] 15.7% | [16] 11% | [18] 28.8%
active: [6] 5.81% | [10] 4.66% | [13] 8.82% | [15] -24.8% | [17] 8.57%

O=C1CCC(N2Cc3c(NCc4ccc(-c5ccccc5)cc4)cccc3C2=O)C(=O)N1 (stereo unspecified)
inactive: [1] 85% | [2] 72.4% | [3] 15.2% | [4] 22.2% | [5] 68.1% | [6] 81.9% | [7] 58.4% | [8] 103% | [9] 75.4% | [10] 36.4% | [11] 109% | [12] 85.9% | [13] 56.2% | [14] 50.4% | [15] 67.3% | [16] 75.5% | [17] 80.5% | [18] 91.4%

CCOC(=O)N/C(=C1/OCCN1C)[P+](c1ccccc1)(c1ccccc1)c1ccccc1
inactive: [1] 93% | [2] 41.2% | [3] 71% | [4] 59.9% | [5] 103% | [6] 88.1% | [7] 78.1% | [8] 27.8% | [9] 90.9% | [10] 98.5% | [11] 60.3% | [12] 84.3% | [19] 66.3% | [14] 50.5% | [15] 82.8% | [16] 51% | [17] 57.5% | [18] 61.3%

CC1(c2ccccc2)NC(=O)N(CC(=O)Nc2ccc(C(=O)/C=C/c3ccc(Cl)cc3)cc2)C1=O (stereo unspecified)
active: [2] 2.06% | [6] 8.45% | [7] -89.3% | [9] -26.9% | [10] -61.4% | [11] -46.9% | [19] -71.7% | [14] 9.23% | [15] -60.9% | [16] 1.17% | [17] -100%
inactive: [1] 28% | [3] 34.8% | [4] 13.6% | [5] 19.7% | [8] 20.6% | [12] 37.5%

O=C(Nc1ccc(Cl)c(C(F)(F)F)c1)c1cncc(C#Cc2cnc3ccc(N4CCOCC4)nn23)c1
inactive: [1] 20.6% | [2] 13.3% | [9] 11.3% | [10] 15.8% | [19] 20.2% | [14] 23.4%
active: [3] -39.8% | [4] -44.6% | [5] 7.89% | [6] 5.28% | [7] -42% | [8] 6.55% | [11] 8.82% | [12] -1.28% | [15] 4.01% | [16] -10.3% | [17] -48.9% | [18] 0.817%

CC1(c2ccccc2)NC(=O)N(CC(=O)Nc2ccc(C(=O)/C=C/C=C/c3ccccc3)cc2)C1=O (stereo unspecified)
inactive: [1] 61.3% | [2] 14.8% | [3] 81.3% | [4] 63.1% | [5] 57.1% | [7] 20.5% | [8] 63.6% | [9] 59.3% | [10] 12.8% | [11] 25.4% | [12] 54.9% | [13] 61.6% | [14] 36.4% | [15] 51.6% | [16] 43.1% | [17] 26% | [18] 70.9%
active: [6] 5.15%

O=C(CSc1nnc(-c2ccc3nc(-c4ccc(Cl)cc4)[nH]c3c2)o1)Nc1ccc(Br)cc1
active: [2] 5.15% | [3] -81% | [4] -97.3% | [5] 0.811% | [6] -89.4% | [7] -95.2% | [8] -12.9% | [9] -84.4% | [10] -64.2% | [11] -15.8% | [12] 5.11% | [13] -26.6% | [14] 5.11% | [15] -36.9% | [16] -90.8% | [17] -100% | [18] -94.4%
inactive: [1] 11.7%

CC(=O)Nc1ccc(-c2cn(-c3cccc(C(=O)Nc4cccc(OC(F)(F)F)c4)c3)nn2)cn1
inactive: [1] 84.4% | [2] 61.8% | [3] 26.4% | [4] 97.4% | [5] 86.3% | [6] 87.4% | [7] 84.3% | [8] 89.8% | [9] 80.4% | [10] 87.3% | [11] 96.9% | [12] 118% | [13] 113% | [14] 85.3% | [15] 97% | [16] 73.5% | [17] 88.6%

Cc1ccc(/C=C/C(=O)c2ccc(NC(=O)CSc3nnc(-c4c[nH]c5ccccc45)n3-c3ccccc3)cc2)c(C)c1
active: [3] -71.7% | [7] -95.3%
inactive: [1] 41.1% | [2] 35.4% | [4] 21.9% | [5] 72.3% | [6] 66.1% | [8] 90.2% | [9] 53.5% | [10] 51.4% | [11] 65.5% | [12] 92.6% | [19] 13.1% | [14] 48.6% | [15] 88.3% | [16] 72.8% | [17] 13.3% | [18] 80.9%

OCCNc1oc(-c2ccccc2)nc1[P+](c1ccccc1)(c1ccccc1)c1ccccc1
active: [3] -26.1% | [4] -5.38% | [5] 5.6% | [8] -9.09% | [12] -1.51% | [13] 4.29% | [15] -100% | [16] -66.4% | [18] 3.6%
inactive: [1] 16.6% | [2] 11.2% | [6] 20.7% | [7] 16.7% | [9] 11% | [10] 77.8% | [11] 10.4% | [14] 10.6%

Cc1cc(=O)oc2cc(OCCCCOc3ccc(/C=C/C(=O)Nc4ccccc4[N+](=O)[O-])cc3)ccc12
inactive: [1] 102% | [2] 102% | [3] 101% | [4] 102% | [5] 120% | [6] 99.8% | [7] 98.8% | [8] 111% | [9] 112% | [10] 104% | [11] 117% | [12] 103% | [13] 97.8% | [14] 109% | [15] 102% | [16] 94.9% | [17] 107% | [18] 103%

Cc1ccc(/C=C/C(=O)c2ccc(S(=O)(=O)NCCNc3nc(Nc4ccc(F)cc4)nc(N(C)C)n3)cc2)cc1
active: [10] -46.4% | [11] -55.6% | [17] -100%
inactive: [1] 30% | [2] 12.2% | [3] 69.1% | [4] 38.6% | [5] 34.6% | [6] 37.7% | [7] 41.6% | [8] 61.2% | [9] 14.6% | [12] 81.3% | [13] 44.7% | [14] 12.3% | [15] 29.4% | [16] 32.5% | [18] 40.5%

O=C(Cn1nc(-c2ccccc2)ccc1=O)NN1C(=O)c2ccccc2C1=O
inactive: [1] 105% | [2] 99.8% | [3] 90.1% | [4] 100% | [5] 97.9% | [6] 96.5% | [7] 91.2% | [8] 113% | [9] 107% | [10] 99.2% | [11] 120% | [12] 107% | [19] 102% | [14] 97.8% | [15] 100% | [16] 106% | [17] 92.7% | [18] 108%

O=C(CSc1nnc(-c2c[nH]c3ccccc23)n1-c1ccccc1)Nc1ccc(C(=O)/C=C/c2ccc(Cl)cc2)cc1
inactive: [1] 79.7% | [2] 59.4% | [3] 61.6% | [4] 79.3% | [5] 56.9% | [6] 65.3% | [7] 63.9% | [8] 104% | [9] 81.8% | [10] 59.3% | [11] 86.4% | [12] 80% | [19] 73.9% | [14] 58.9% | [15] 83.3% | [16] 62.8% | [17] 67.6% | [18] 84.1%

CN1C(=O)N(C)C2SC(N/N=C/c3ccc(F)cc3)=NC21 (stereo unspecified)
inactive: [1] 76.3% | [2] 15% | [3] 40.1% | [4] 38.7% | [5] 52.1% | [6] 30.8% | [7] 29.3% | [8] 67.7% | [9] 23.8% | [10] 26.1% | [11] 16.2% | [12] 23.7% | [19] 35.4% | [15] 26.8% | [16] 18.4% | [17] 40% | [18] 63.5%

CCCn1c(=O)c2[nH]c(-c3ccc(OCc4nc5ccc(C#N)cc5[nH]4)cc3)nc2n(CCC)c1=O
inactive: [1] 79% | [2] 41.6% | [3] 73.2% | [4] 30.8% | [5] 80.4% | [6] 76.7% | [7] 64.9% | [8] 99.5% | [9] 99.6% | [10] 84.7% | [11] 88.5% | [12] 84.9% | [19] 70.6% | [14] 55.4% | [15] 83.4% | [16] 49.2% | [18] 90.8%

CN(C)CCNC(=O)OCCCCOc1cc(O)c2c(=O)cc(-c3ccccc3)oc2c1
inactive: [12] 103% | [14] 10.3%
active: [1] -27% | [2] 8.72% | [3] -96.8% | [4] -77.8% | [5] -44.9% | [6] -90.5% | [7] -100% | [8] -79.7% | [9] -75.1% | [10] -51.8% | [11] -54.4% | [13] -32.7% | [15] -100% | [16] -88.4% | [17] -100% | [18] -91.5%
